Measurements: PubChem BioAssay (NCATS)
Records with an inconclusive call do not appear. Values without a mark were called inactive. Activity calls are given as the source filed them. Calls follow the shape of the dose curve; as a rule, active = well fitted inhibition curve with a large enough effect; inconclusive = small, poorly fitted or top-dose-only effect; inactive = flat fitted curve, though single readings scatter.

Key:
HEK293 = test: Cytotoxic Profiling of Annotated Libraries Using Quantitative High-Throughput Screening (AID 1296008); details: Five cell lines viability, CellTiter-Glo ATP luminescence, 48-72 h; max response: stronger effect = lower value; also: potency is read from the fitted curve at half-maximal effect; as to max response: % is scaled to controls: 0 for no effect and ±100 for the full control effect
In short: (§1)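 Cytotoxicity was measured as CellTiter-Glo ATP luminescence, read after 10 min at room temperature. Compound treatment of the cells lasted 48 or 72 hr at 37 degrees Celsius in a qHTS format.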

HaCat [1] = test: as above; details: Five cell lines viability, CellTiter-Glo ATP luminescence, 48-72 h; max response: stronger effect = lower value
In short: as §1

NIH3T3 = test: as above; details: Five cell lines viability, CellTiter-Glo ATP luminescence, 48-72 h; max response: stronger effect = lower value
In short: as §1

HACAT [2] = test: qHTS assay to identify novel small-molecules to repurpose for Merkel cell carcinoma treatment (AID 1296009); details: MCC and control cell lines, CellTiter-Glo viability, 72 h; at 44.8 µM (top of the series) unless noted
In short: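 72 hr, 37 degree celsius; NPC 8-pt / MIPE 11-pt dose response; compound pinned in DMSO; CellTiter-Glo, 10 min RT, luminescence; normalized to no-cell and DMSO controls.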
Also: nearly all actives have a fitted effect of over 60% in size.

Cn1ncc(Cl)c1-c1cc(C(=O)N[C@H](CN)Cc2cccc(F)c2)sc1Cl
Potency (HEK293): 1.3 µM (active)

CNc1ccc([N+](=O)[O-])c(Nc2ccc3[nH]ncc3c2)n1
Potency (HEK293): 18.4 µM (active)

C=C1C(=O)O[C@H]2C[C@@H](C)[C@@H]3CCC(=O)[C@@]3(C)C[C@H]12
Potency (HEK293): 6.51 µM (active)

CCC(=C(c1ccc(OCCN2CCCC2)cc1)c1ccc(OCCN2CCCC2)cc1)c1ccccc1
Potency (HEK293): 8.2 µM (active) | max response (HaCat [1]): -11%

COc1cc2c(NC3CCN(C(C)C)CC3)nc(N3CCC(F)(F)CC3)nc2cc1OCCCN1CCCC1
Potency (HEK293): 8.2 µM (active)

Oc1cccc(C2NC(=S)Nc3cccc(F)c32)c1 (centres undefined)
Potency (HEK293): 5.8 µM (active) | Potency (HaCat [1]): 6.51 µM (active)

COC(=O)N1CC2(CC2)C[C@H](C(=O)NO)[C@H]1C(=O)N1CCN(c2ccccc2)CC1
Potency (HEK293): 23.4 µM (active) | Potency (HaCat [1]): 26.3 µM (active) | outcome (NIH3T3): inactive

CNC(=O)COC(=O)N1CCC(CCc2ccc(Cl)cc2)CC1
Potency (HEK293): 14.6 µM (active) | outcome (HaCat [1]): inactive | max response (NIH3T3): -13% | outcome (HACAT [2]): inactive

CO[C@H]1C[C@@H]2CC[C@@H](C)[C@@](O)(O2)C(=O)C(=O)N2CCCC[C@H]2C(=O)O[C@H]([C@@H](C)C[C@@H]2CC[C@@H](O)[C@H](OC)C2)CC(=O)[C@H](C)/C=C(\C)[C@@H](O)[C@@H](OC)C(=O)[C@H](C)C[C@H](C)/C=C/C=C/C=C/1C
Potency (HEK293): 0.0073 µM (active) | max response (HaCat [1]): -8.22% | max response (NIH3T3): -0.671%

OC(c1ccc(-c2ccc(CN3CCN(Cc4ccncc4)CC3)cc2)c(F)c1)(C(F)(F)F)C(F)(F)F
Potency (HEK293): 5.17 µM (active) | max response (HaCat [1]): -9.47% | max response (NIH3T3): -11.3%

O=C(Nc1ccccc1)N1CCC(Cc2cnc3ccccc3c2)CC1
max response (HEK293): -99.9% | max response (HaCat [1]): -1.9% | max response (NIH3T3): 2.45%
